Only some compounds are listed: those with a hit (about 4.7% of all), similar ones and a draw of the others.
Mtb FBA inh – Mtb FBA enzyme inhibitors, primary screen, biochemical, fluorescence, strain H37Rv. Fructose-bisphosphate aldolase (Mycobacterium tuberculosis (strain ATCC 25618 / H37Rv)), …. purified M. tuberculosis FBA, fluorescence read-out. inhibition, % at 1 µM. 2.3% of 360,000 active. AID 588726, 2011
CCHFV vOTU inh – CCHFV vOTU protease inhibitors, primary screen, biochemical, Pep-AMC substrate, fluorescence; Crimean-Congo hemorrhagic fever virus L polyprotein viral ovarian tumor (vOTU) protease …; inhibition, % at 11.5 µM; 0.55% of 370,000 active; in the data active = inhibition above about 30%
VHR inh abs – VHR1 phosphatase inhibitors, primary screen, biochemical, absorbance, uHTS; Dual specificity protein phosphatase 3 (Homo sapiens), P51452; recombinant VHR phosphatase, pNPP absorbance; inhibition, % at 13.3 µM; 0.52% of 290,000 active; in the data active = inhibition above about 50%
3CLpro inhibitor – SARS-CoV 3CLpro protease inhibitors, primary screen, biochemical, quenched FRET | recombinant SARS-CoV 3CLpro, quenched FRET peptide cleavage | 0.14% of 290,000 active | inhibition, % at 6 µM | Replicase polyprotein 1ab (Severe acute respiratory syndrome coronavirus), P0C6X7 | AID 1706, 2009; in the data active = inhibition above about 12%
RecA intein inh – Mtb RecA intein splicing inhibitors, primary screen, biochemical, fluorescence, HTS; cell-free RecA intein splicing; inhibition, % (concentration not given with the values); 0.75% of 290,000 active; Protein RecA (Mycobacterium tuberculosis (strain ATCC 25618 / H37Rv)), P9WHJ3; in the data active = inhibition above about 30%
Target sequence (P9WHJ3 whole entry, looked up): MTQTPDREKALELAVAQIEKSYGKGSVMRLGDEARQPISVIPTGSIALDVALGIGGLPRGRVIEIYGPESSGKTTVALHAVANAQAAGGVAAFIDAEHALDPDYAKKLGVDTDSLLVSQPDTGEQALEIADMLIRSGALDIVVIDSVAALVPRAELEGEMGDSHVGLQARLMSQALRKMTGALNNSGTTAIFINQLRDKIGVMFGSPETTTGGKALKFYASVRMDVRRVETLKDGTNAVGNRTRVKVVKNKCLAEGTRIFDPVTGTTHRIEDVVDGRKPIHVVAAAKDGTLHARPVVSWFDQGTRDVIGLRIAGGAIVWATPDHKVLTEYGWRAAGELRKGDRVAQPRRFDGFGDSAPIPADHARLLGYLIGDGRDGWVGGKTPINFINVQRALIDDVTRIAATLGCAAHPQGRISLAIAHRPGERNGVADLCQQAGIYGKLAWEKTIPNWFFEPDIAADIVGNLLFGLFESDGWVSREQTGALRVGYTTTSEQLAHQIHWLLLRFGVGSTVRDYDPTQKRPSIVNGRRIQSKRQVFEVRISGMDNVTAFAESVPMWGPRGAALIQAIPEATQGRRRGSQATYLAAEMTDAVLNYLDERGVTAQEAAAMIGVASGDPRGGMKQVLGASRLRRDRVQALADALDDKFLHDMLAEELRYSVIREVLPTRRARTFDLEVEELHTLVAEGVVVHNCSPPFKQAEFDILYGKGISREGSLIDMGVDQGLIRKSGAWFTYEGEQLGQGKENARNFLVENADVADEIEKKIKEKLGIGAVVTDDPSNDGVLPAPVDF
GDH-TPI counter-1 – GDH-TPI coupling enzyme inhibitors, primary screen, artefact control for M. tuberculosis FBA inhibitor project, biochemical, absorbance, full deck. GDH-TPI coupled enzyme counterscreen, NADH absorbance. inhibition, % at 4.8 µM. AID 588335, 2011. 1.2% of 360,000 active; in the data active = inhibition above about 30%
Mtb FBA confirm – M. tuberculosis aldolase blockers, biochemical, fluorescence, strain H37Rv, confirmation | shares compounds with Mtb FBA inh | purified M. tuberculosis FBA, fluorescence read-out | inhibition, % at 1 µM | 78% of 5,600 active | AID 651616, 2012
GDH-TPI counter-2 – GDH-TPI coupling enzyme inhibitors, artefact control for M. tuberculosis FBA inhibitor project, biochemical, fluorescence, high throughput. 81% of 5,600 active. shares compounds with Mtb FBA inh. inhibition, % at 1 µM. AID 652141, 2013. GDH-TPI coupled enzyme counterscreen; in the data active = inhibition above about 10%
Numbers stand for hits; . = inactive; / = no result given; + = active, no number. Rule as the data show it, unless noted: active = inhibition above about 27%; inactive = the rest.

SMILES | Mtb FBA inh | CCHFV vOTU inh | VHR inh abs | 3CLpro inhibitor | RecA intein inh | GDH-TPI counter-1 | Mtb FBA confirm | GDH-TPI counter-2
Cc1cccc(NC(=O)CNC(=O)Cc2ccc(S(=O)(=O)N3CCOCC3)s2)c1C | . | . | / | / | / | . | / | /
CCC(C(=O)NCCCN(CC)Cc1ccccc1)n1nc(C)c2sc3ccccc3c2c1=O (configuration not stated) | . | . | . | . | . | . | / | /
C[C@H]1COc2cc(Br)ccc2S(=O)(=O)N1Cc1cn(Cc2ccco2)nn1 | / | . | / | / | / | / | / | /
O=C(CN1CCCC1)Nc1c2c(nc3ccccc13)N(Cc1ccccc1)CC2 | 30.6 | . | . | . | . | . | 46.2 | 34.4
COc1ccc(C(C(=O)NCCC(C)C)N(CCO)C(=O)c2snc(C(N)=O)c2N)cc1OC (configuration not stated) | . | . | . | . | . | . | / | /
COCc1ccccc1C1=CC(=O)C[C@H](c2ccc(OC)cc2)C1 | . | . | / | / | / | . | / | /
S=c1[nH]cc(-c2ccccc2)[nH]1 | 53.1 | . | . | . | . | . | 60.0 | 59.8
CCC(C)Sc1cccc(-c2nc3cc(C)ccn3c2NCc2ccccc2)c1 (configuration not stated) | 33 | . | / | / | . | . | 49 | 36
COC(=O)C1=C(C)N(Cc2cccc(C(F)(F)F)c2)C(=NCc2ccc(OC)cc2)NC1c1ccccc1 (configuration not stated) | / | . | / | / | / | / | / | /
Cc1c(OCC(=O)NCCCN2CCCC2=O)ccc2c3c(c(=O)oc12)CCCC3 | 29.1 | . | . | . | . | . | + | +
CCN(CC)S(=O)(=O)c1ccc(Cl)c(NC(=O)CSc2cccc[n+]2[O-])c1 | . | . | . | . | . | . | / | /
Cc1ccc(S(=O)(=O)N[C@H](C(=O)OCC(=O)NC(=O)C2CCCCC2)C(C)C)cc1 | . | . | / | / | / | . | / | /
CCCCNc1c(-c2ccc(OC)c(SC(C)CC)c2)nc2ccc(Cl)cn12 (configuration not stated) | . | . | / | / | / | . | / | /
NC(=O)c1oc2ccc(Cl)cc2c1N | 87 | . | . | . | . | . | 100 | 69
Fc1cccc(CCNCc2ccccn2)c1 | 29.8 | . | . | . | . | . | 86.6 | 81.6
Cc1c(C(=O)N2CCCC2)oc2c1-c1nn(CC(=O)NCCCN3CCCCC3)cc1CC2 | . | . | . | . | . | . | / | /
C=CCn1c(=O)c(C(=O)Nc2ccccc2C)c(O)c2ccccc21 | . | . | . | . | . | . | / | /
Nc1ncc2c(n1)-c1ccccc1CC2 | 64 | . | . | . | . | . | . | .
CC(C)(C)OC(=O)[C@H](Cc1ccccc1)NC(=O)c1nc[nH]c1C(=O)N[C@@H](Cc1ccccc1)C(=O)OC(C)(C)C | . | . | . | / | . | . | / | /
CCc1c(C)c(C#N)c2[nH]c3ccccc3n2c1=S | 29.5 | . | . | . | . | . | 64.5 | 59.8
Cc1ccc(-c2cc(C(=O)Nc3cccnc3)c3ccccc3n2)s1 | 42 | . | . | . | . | . | 59 | 43
O=C1NC(c2cccc(OCc3ccccc3)c2)Nc2ccccc21 (configuration not stated) | 42 | . | / | / | / | . | 168 | 134
Cc1cscc1-c1nc(NCC2CC2)nc2ccsc12 | 37 | . | / | / | / | . | 127 | 100
CCOC(=O)C(CC)c1cc2n(c(=O)c1C#N)CCC21OCCO1 (configuration not stated) | 69.1 | . | / | / | / | / | + | +
C/C(=N/NC(=O)c1sc(NS(=O)(=O)c2ccc(C)cc2)nc1C)c1sc(N)nc1C | 66.2 | . | . | . | . | . | 171.7 | 139.7
SMILES | Mtb FBA inh | CCHFV vOTU inh | VHR inh abs | 3CLpro inhibitor | RecA intein inh | GDH-TPI counter-1 | Mtb FBA confirm | GDH-TPI counter-2
O=C(NNc1nc2ccccc2s1)c1ccccc1F | . | . | . | . | . | . | / | /
COc1cccc(CCNC(=O)C2CCC(=O)N(Cc3cccc(OC)c3)C2)c1 (configuration not stated) | . | . | . | . | . | . | / | /
Cc1cc(C)c2nc(-c3ccccn3)cc(C(=O)NCc3cc(C)n(C)n3)c2c1 | 75.5 | . | . | . | . | . | 67.6 | 52.8
COC(=O)[C@@]12C[C@@H](CC(=O)N3CCSCC3)C(=O)N(Cc3ccco3)C1=CCC(C)(C)C2 | / | . | / | / | / | / | / | /
CCN(CC)S(=O)(=O)c1ccc(O)c(NC(=O)COc2ccc(S(=O)(=O)N3CCOCC3)cc2)c1 | . | . | / | / | / | . | / | /
COc1ccc(C(=O)c2oc3ccc(OC)cc3c2N)cc1 | . | . | . | . | . | . | / | /
CCCN(CCC)C(=O)c1cc2c(=O)n3cccc(C)c3nc2s1 | 29.8 | . | / | . | . | . | 137.2 | 98.0
CCn1cc(/C=C(\NC(=O)c2ccccc2Cl)C(=O)NCCN2CCOCC2)c2ccccc21 | . | . | . | . | . | . | / | /
NNC(=O)/C(=C\c1cccs1)NC(=O)c1ccccc1 | . | . | . | . | . | . | / | /
O=C(CN1CCOCC1)N/N=C/c1ccccc1 | . | . | . | . | . | . | / | /
CCCCN(CC)CCCNC(=O)c1cc2c(=O)n(CC)c3ccccc3c2s1 | 79 | . | . | . | . | . | . | .
COc1ccccc1N1CCN(S(=O)(=O)c2c(C)[nH]c(=O)[nH]c2=O)CC1 | . | . | . | . | . | . | / | /
CCOc1cccc(-c2cc(NCCc3ccccn3)n3nccc3n2)c1 | 35 | . | / | / | / | . | 87 | 71
COc1ccc2c(c1)c1ncn(CCN3CCCC3)c(=O)c1n2C | 89 | . | . | . | . | . | 90 | 74
Cc1cc(=O)oc2cc(Nc3ccccc3)ccc12 | . | . | . | . | . | . | / | /
Cc1ccc(NC(=O)c2cc([N+](=O)[O-])ccc2N2CCOCC2)cc1C | . | . | . | . | . | . | / | /
CC(C)Oc1ncnc2c1[nH]c1ccccc12 | 33 | . | . | . | / | . | 165 | 130
COc1ccc(O)c(C(=O)CC(=O)c2ccccc2C)c1 | . | . | . | . | . | . | / | /
OC[C@@H]1CN(Cc2ccc(-c3ccccc3)cc2)C[C@H](n2cnc3c(NCc4ccncc4)ncnc32)O1 | . | . | / | / | / | . | / | /
CCn1c(SCC(=O)N2CCOCC2)nnc1-c1cccs1 | 70.2 | . | . | . | . | . | 141.5 | 116.8
CCc1cc(=O)oc2c(C)c(OCC(=O)NCCCN3CCOCC3)ccc12 | . | . | . | . | . | . | / | /
COc1ccc(OC)c(CC(=O)Nc2ccc3c(c2)c(=O)n(C)n3Cc2cccc(C(F)(F)F)c2)c1 | 111 | . | / | / | / | . | 36 | 28

Compound activity deposited in PubChem by several laboratories.
